The values that follow come from PubChem BioAssay AID686979 (National Center for Advancing Translational Sciences (NCATS), 2013).

In all, about 420,000 compounds went through this assay and about 50,000 (12%) were called active. About 26% were inconclusive and are not listed. Calls come from the whole dose curve; as a rule, active = well fitted inhibition curve with a large enough effect; inconclusive = small, poorly fitted or top-dose-only effect; inactive = flat fitted curve, though single readings scatter. This excerpt belongs to a sample that is enriched for actives.
% is set by controls: 0 for no effect and ±100 for the full control effect; potency is the fitted concentration of half-maximal effect.

A short description of this assay: qHTS for Inhibitors of human tyrosyl-DNA phosphodiesterase 1 (TDP1): qHTS in cells in presence of CPT. Note: nearly all actives have a fitted effect of over 55% in size. As to conditions: chicken DT40 Tdp1-/-;hTDP1 cells + 20 nM CPT, ATP luminescence, 48 h; series mostly up to 46.2 µM; activity change, negative = growth inhibition: at the top concentration. The gist of the method:
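Chicken DT40 Tdp1-/- cells complemented with human TDP1, 400 cells/well, exposed to compounds plus 20 nM camptothecin for at least 48 h at 37 C; viability read as ATP content by CellTiter-Glo luminescence.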
(In general: qHTS replaces the single test concentration by a dilution series.)
With `COC(=O)c1sc(SC)c(S(=O)(=O)C(C)C)c1N/N=C(\C#N)S(=O)(=O)c1ccccn1`, the “activity change, negative = growth inhibition” value was 1.69% (inactive).

`CCc1cc(C(=O)Nc2nnc(C3CC3)s2)sc1C`: the “activity change, negative = growth inhibition” value was -2.49% (inactive).

With `O=C(COC(=O)c1ccc(F)cc1)Nc1nc2ccc([N+](=O)[O-])cc2s1`, the “activity change, negative = growth inhibition” value is -14% (inactive).

On to `O=C(NN=CC=Cc1ccccc1)C(O)C(O)C(=O)NN=CC=Cc1ccccc1` (centres undefined), for which the “activity change, negative = growth inhibition” value was 13.1% (inactive).

In the case of `O=C(Cn1nnc(-c2ccccc2)n1)NCc1ccc2c(c1)OCO2`, the “activity change, negative = growth inhibition” value is -13.6% (inactive).

Turning to `CCn1cc(C(=O)NC2CCCCCC2)c(=O)c2cc(S(=O)(=O)N3CCCCC3)ccc21`, the Potency was 29.1 µM (active).

`Cc1cc(C)cc(NS(=O)(=O)Cc2ccccc2)c1`: the “activity change, negative = growth inhibition” value was 14.9% (inactive).

In the case of `CC12CCC(=O)N1C(C(=O)Nc1ccc(F)c(F)c1F)CS2` (centres undefined), the “activity change, negative = growth inhibition” value is -3.07% (inactive).

Turning to `CCCS(=O)(=O)NC(=O)C1(C)CCCN(C(=O)c2cc(C)on2)C1` (centres undefined), the “activity change, negative = growth inhibition” value is -2.06% (inactive).

`Cc1cc(NC(=O)C(C)N2C(=O)c3ccccc3S2(=O)=O)no1` (centres undefined): the “activity change, negative = growth inhibition” value is 13% (inactive).

Turning to `COc1ccc(S(=O)(=O)N2CCN(CC(=O)N3CCNC3=O)CC2)cc1OC`, the “activity change, negative = growth inhibition” value is -1.11% (inactive).

On to `Cc1cccc(N2CCN(C(=O)c3ccccc3NC(=O)C3CCCCC3C(=O)O)CC2)c1` (centres undefined), for which the “activity change, negative = growth inhibition” value is -21.7% (inactive).

Take `O=C1c2cccc3c([N+](=O)[O-])ccc(c23)C(=O)N1CC1CCCO1` (centres undefined): the Potency was 6.51 µM (active).

As for `CCc1ccc(C(=O)COC(=O)c2ccco2)cc1`, the “activity change, negative = growth inhibition” value was -1.65% (inactive).

In the case of `Cc1ccc(/C=N/NC(=O)CNC(=O)COc2ccccc2)o1`, the “activity change, negative = growth inhibition” value is -0.282% (inactive).

For the compound `COc1ccc(C(=O)N/N=C2\CCS(=O)(=O)c3ccc(F)cc32)cc1OC`, the Potency is 18.4 µM (active).

As for `CCN(C[C@H]1N[C@@](CC)(C(=O)OC)[C@H]2C(=O)N(C)C(=O)[C@@H]12)C(=O)Nc1ccc(F)cc1`, the “activity change, negative = growth inhibition” value was 1.04% (inactive).

In the case of `O=C(CSc1ccc(-c2ccc(Br)cc2)nn1)NCC1CCCO1` (centres undefined), the “activity change, negative = growth inhibition” value was -19.8% (inactive).

As for `Cc1c(O)cc(O)c2c(=O)c(-c3ccc(O)cc3)coc12`, the “activity change, negative = growth inhibition” value was 0.0845% (inactive).

For `CCOC(=O)N1CCN(CC(=O)c2c(C)[nH]c3ccccc23)CC1`, the Potency is 18.4 µM (active).

With `O=C(O)c1ccc(-n2nc(-c3ccccc3)c3ccccc3c2=O)cc1`, the “activity change, negative = growth inhibition” value is -17.4% (inactive).

For `CC1CCN(C(=O)Cn2c(=O)n(-c3ccc(Cl)cc3)c(=O)c3c4c(sc32)CCC4)CC1`, the “activity change, negative = growth inhibition” value was 0.402% (inactive).

With `O=C(O)C(c1cccs1)C1(O)CCCCC1` (centres undefined), the “activity change, negative = growth inhibition” value is -2.18% (inactive).

Turning to `Cn1c(=O)n(C)c2cc(S(=O)(=O)Nc3ccc(F)cc3)ccc21`, the Potency was 16.4 µM (active).

Consider `CCOc1ccc(C(=O)Nc2c3c(nn2-c2ccccc2)CS(=O)(=O)C3)cc1`, for which the “activity change, negative = growth inhibition” value was -2.2% (inactive).

As for `Cc1cnc(C(=O)OCC(=O)Nc2ccc(Cl)cc2Cl)cn1`, the “activity change, negative = growth inhibition” value was -3.16% (inactive).

Take `CC1CCC(CN2CCN=C2N(C)C)CC1` (centres undefined): the Potency was 8.2 µM (active).

Take `CN(C)c1cc[n+](Cc2ccccc2)cc1`: the Potency is 0.58 µM (active).

With `CC(NC(=O)CC1SC(N)=NC1=O)c1ccccc1` (centres undefined), the “activity change, negative = growth inhibition” value was -7.27% (inactive).

Turning to `O=C(Nc1ccc(S(=O)(=O)Nc2nccs2)cc1)c1cc(-c2ccncc2)nc2ccccc12`, the “activity change, negative = growth inhibition” value is -3.11% (inactive).

For `Cc1oc(C(N)=O)cc1COc1ccc(C(N)=O)cc1`, the “activity change, negative = growth inhibition” value was 20.8% (inactive).

Regarding `COc1ccc(C(=O)n2nc(C)c(Br)c2C)cc1OC`, the “activity change, negative = growth inhibition” value is -17.2% (inactive).

Regarding `CC1(C)CC(=O)C=C(c2ccccc2CO)C1=O`, the “activity change, negative = growth inhibition” value was -22% (inactive).

In the case of `CCCCNC(=O)c1c[nH]c2ccc(S(=O)(=O)Nc3ccc(OCC)cc3)cc2c1=O`, the “activity change, negative = growth inhibition” value was -22.1% (inactive).

As to `CCOC(=O)NC(=O)CSc1nnc(SCCC(=O)O)s1`, the “activity change, negative = growth inhibition” value was 3.61% (inactive).

In the case of `CN(C(=O)C1CCN(c2ncnc3c2nc2n3CCCCC2)CC1)C1CCCCC1`, the Potency was 20.6 µM (active).

Regarding `O=C(NCCCn1ccnc1)c1cc2c(s1)CCCC2`, the “activity change, negative = growth inhibition” value is -6.43% (inactive).

For the compound `CC(=O)Nc1ccc(S(=O)(=O)N2CCSCC2)cc1`, the “activity change, negative = growth inhibition” value was -3.56% (inactive).

Turning to `CCCCCCCCCCOC(=O)C[N+](C)(C)CC1CCCCC1O` (centres undefined), the “activity change, negative = growth inhibition” value is -13.4% (inactive).

Turning to `O=C1N[C@@H](c2ccccc2)COC(=O)[C@H](Cc2ccc(F)cc2)C/C=C\C[C@@H]1CC(=O)N(CCO)Cc1ccccc1`, the Potency is 23.1 µM (active).

For `Cn1cncc1COC(=O)c1ccc(Cl)cc1`, the “activity change, negative = growth inhibition” value is -14.8% (inactive).

Turning to `C[C@H]1Cn2cnc(C(=O)N[C@@H](Cc3c[nH]c4ccccc34)C(=O)OC(C)(C)C)c2C(=O)N1`, the “activity change, negative = growth inhibition” value is 0.235% (inactive).

Turning to `O=C(O)C(O)[C@@](O)(Cc1ccc(O)cc1)C(=O)O` (some centres undefined), the “activity change, negative = growth inhibition” value was -10.6% (inactive).

On to `Cc1[nH]c2ccccc2c1C(=O)CN1CCCC(C)C1` (centres undefined), for which the “activity change, negative = growth inhibition” value was 4.31% (inactive).

Take `Cc1cc(C)c2c3c(sc2n1)C(c1ccccc1)C(C#N)=C(N)O3` (centres undefined): the “activity change, negative = growth inhibition” value was -20.3% (inactive).

Turning to `CN1CCN(S(=O)(=O)c2ccc(NC(=S)NC(=O)C3CC3)cc2)CC1`, the “activity change, negative = growth inhibition” value is -0.132% (inactive).

Turning to `COc1ccc(C(=O)c2oc3ccc(Br)cc3c2NC(C)=O)cc1`, the “activity change, negative = growth inhibition” value is -24.2% (inactive).

Turning to `O=C(Nc1ccc(C2CC2(Cl)Cl)cc1)c1cccc([N+](=O)[O-])c1` (centres undefined), the Potency was 23.1 µM (active).

Consider `COc1ccc2c(c1)OC(O)(C(F)(F)C(F)F)CC2=O` (centres undefined), for which the Potency is 11.6 µM (active).

`Cn1ncc([N+](=O)[O-])c1C(=O)Nc1cc(Cl)ccc1Cl`: the “activity change, negative = growth inhibition” value was 13.4% (inactive).

As to `Cc1ccccc1C(=O)O`, the “activity change, negative = growth inhibition” value was 2.84% (inactive).

`Cc1cccc(N2O[C@H]3C=CC2CCCC3)n1`: the “activity change, negative = growth inhibition” value was 2.68% (inactive).

With `COc1ccc(C2=NN(C(=O)c3cccnc3)C(c3ccccc3)C2)cc1` (centres undefined), the “activity change, negative = growth inhibition” value was -8.32% (inactive).

For the compound `COc1ccc(C(=O)C2CCCN(Cc3cccn3-c3ccccn3)C2)c(C)c1` (centres undefined), the Potency is 20.6 µM (active).

Consider `COc1ccc(NC(=O)CCNC(=O)Cn2cnc3sc4c(c3c2=O)CCCC4)cc1OC`, for which the “activity change, negative = growth inhibition” value is -5.97% (inactive).

For `Cc1ccc2[nH]c(C)c(CCNC(=O)NC3CCCCC3)c2c1`, the “activity change, negative = growth inhibition” value is -20.3% (inactive).

Turning to `Cc1c(Cc2ccccc2)c(=O)oc2cc(OCC(N)=O)ccc12`, the Potency result was “inactive”.

On to `CCCCCNC(=O)Cc1ccc(OC)cc1`, for which the “activity change, negative = growth inhibition” value was 3.59% (inactive).

`COc1ccc(N(CC(=O)Nc2cc(OC)cc(OC)c2)S(=O)(=O)c2c(C)n[nH]c2C)cc1`: the “activity change, negative = growth inhibition” value is -29.6% (inactive).

`COc1cc(OC)cc(C(=O)N[C@H](C(=O)OCC(=O)NC(C)c2ccccc2)C(C)C)c1` (some centres undefined): the “activity change, negative = growth inhibition” value was -11.1% (inactive).

Regarding `CC1CCCC(N2CCN(C(=O)c3ccc(F)cc3)CC2)C1` (centres undefined), the “activity change, negative = growth inhibition” value is 3% (inactive).

Take `COC(=O)C1=CN(Cc2ccc(OC)cc2)C=C(C(=O)OC)C1c1ccc(O)c(OC)c1`: the “activity change, negative = growth inhibition” value was -10.8% (inactive).

On to `COc1ccc(CNCCCNCc2ccc(OC)c(OC)c2)cc1OC`, for which the “activity change, negative = growth inhibition” value was -9.22% (inactive).

For the compound `C=CCc1ccccc1OCC(O)CN1CCN(CCO)CC1` (centres undefined), the “activity change, negative = growth inhibition” value is -1.41% (inactive).
